Assay outcomes: PubChem, Broad Institute
C diff HTS = C. difficile growth inhibition; Clostridium difficile clinical isolate growth, OD600, 24 h; stronger effect = lower value; growth activity, negative = inhibition, % at 16 µg/mL (by protocol); 0.25% of 86,000 active; AID 1259249;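 active = mean growth activity at or below -80% and every replicate also at or below -80%; inconclusive = mean at or below -80% but some replicate above -80%; inactive = mean growth activity above -80%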
Pf Dd2 inh = inhibitors of Plasmodium falciparum Dd2 growth | P. falciparum Dd2 growth, SYBR Green, 72 h; stronger effect = lower value | activity change, % at 10 µM | 2.3% of 94,000 active | AID 1159554; in the data active = activity change below about -80%; inconclusive = no clear call, values can overlap the other calls
T cruzi growth-1 = inhibitors of T. cruzi proliferation. T. cruzi beta-gal in NIH3T3, GalScreen luminescence, 90 h. inhibition, % at 8.34 µM. 5.9% of 77,000 active;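 active = mean inhibition above about 93%, with at least 55% of replicates each passing it, limit read from the data, passing the limit was not always enough; inconclusive = only one of those two conditions holds; inactive = neither condition holds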
T cruzi growth-2 = blocks T. cruzi growth in NIH3T3 host cells; shares compounds with T cruzi growth-1; T. cruzi beta-gal in NIH3T3, GalScreen luminescence, 90 h; inhibition, % at 8.35 µM; 72% of 5,600 active;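 active = mean replicate inhibition above about 95% and at least 55% of replicates individually reaching it, limit read from the data; inconclusive = only one of the two criteria is met; inactive = neither criterion is met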
T cruzi growth-3 = blocks T. cruzi growth in NIH3T3 host cells. shares compounds with T cruzi growth-1. T. cruzi beta-gal in NIH3T3, GalScreen luminescence, 90 h. inhibition, % at 2.09 µM. 21% of 5,600 active. AID 651740;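 active = mean inhibition above about 95%, with at least 55% of replicates also reaching it, limit read from the data; inconclusive = meets just one of the two conditions; inactive = meets neither condition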
3T3 cytotox = cytotoxicity in mouse NIH/3T3 fibroblasts. AID 651742. cytotoxicity (signal decrease), % at 8.35 µM. 14% of 5,600 active. shares compounds with T cruzi growth-1. NIH/3T3 viability, CellTiter-Glo ATP luminescence, 90 h;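 active = mean signal decrease across replicates above about 35% based on untreated-well scatter, with enough replicates individually passing, limit read from the data; inconclusive = no rule stated though some were filed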
NIH3T3 tox 2 = cytotoxicity in mouse NIH/3T3 fibroblasts; inhibition, % at 24.9 µM; shares compounds with T cruzi growth-1; NIH/3T3 viability, CellTiter-Glo ATP luminescence, 90 h; AID 651744; 56% of 5,600 active;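 active = mean loss of cell viability signal at or above a set limit, and enough replicates individually reaching it; inconclusive = meets only the mean limit or only the replicate share; inactive = meets neither condition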
Each line names hits and unclear results; the compound was inactive in the other large screens (follow-up assays come after a bar, where shown). Most compounds without a hit are left out; they make up all but 6.7% or so of the library.

COc1ccc(C#Cc2ccc3c(c2)O[C@H](CN(C)C)[C@@H](C)CN([C@@H](C)CO)S3(=O)=O)cc1	T cruzi growth-1 inconclusive | T cruzi growth-2 109.0 | T cruzi growth-3 inactive | 3T3 cytotox inactive | NIH3T3 tox 2 102.8
O=C(Nc1ccccc1)N1CCCCN2[C@H](CO)[C@@H](c3ccc(-c4ccccc4)cc3)[C@@H]2C1	T cruzi growth-1 inconclusive | T cruzi growth-2 109 | T cruzi growth-3 inactive | 3T3 cytotox inactive | NIH3T3 tox 2 104
COc1ccc2c3c(n(C)c2c1)[C@H](CO)N(C(=O)C1CCCC1)CC31CN(C(=O)CN(C)C)C1	none (no result: C diff HTS, T cruzi growth-1)
C[C@@H]1CN([C@@H](C)CO)C(=O)c2cc(NC(=O)Cc3cn(C)c4ccccc34)ccc2O[C@H]1CN(C)Cc1ccc(Cl)c(Cl)c1	T cruzi growth-1 inconclusive (no result: C diff HTS) | T cruzi growth-2 105 | T cruzi growth-3 inactive | 3T3 cytotox inactive | NIH3T3 tox 2 inactive
OC[C@@H]1[C@@H](c2ccc(C#CC3CC3)cc2)[C@@H]2CN(CCC(F)(F)F)CCCCN12	none
COc1ccc(NC(=O)N(C)C[C@@H]2OCCCC[C@H](C)Oc3ccc(NC(=O)Nc4c(C)noc4C)cc3C(=O)N([C@H](C)CO)C[C@@H]2C)cc1	none
COc1ccc(S(=O)(=O)Nc2ccc3c(c2)C(=O)N([C@@H](C)CO)C[C@@H](C)[C@@H](CN(C)Cc2ccc4c(c2)OCO4)OCCCC[C@@H](C)O3)cc1	none
CCC(=O)N1CC[C@@H]2[C@H](CO)Nc3ccc(C#Cc4cccnc4)cc3[C@@H]21	none
CO[C@H]1CN(C)C(=O)c2cc(NC(=O)NC(C)C)ccc2OC[C@@H](C)N(CCC(F)(F)F)C[C@@H]1C	none
C[C@@H]1CN([C@H](C)CO)C(=O)c2cc(NS(C)(=O)=O)ccc2O[C@@H](C)CCCCO[C@H]1CN(C)Cc1ccccc1	none
C[C@@H]1CN([C@H](C)CO)C(=O)c2cc(NS(=O)(=O)c3ccc(Cl)cc3)ccc2O[C@@H]1CN(C)Cc1ccc(C(=O)Nc2ccccc2N)cc1	T cruzi growth-1 inconclusive | T cruzi growth-2 inactive | T cruzi growth-3 inactive | 3T3 cytotox inactive | NIH3T3 tox 2 46.1
CCO[C@@H]1OC(C(=O)N2CCN(C)CC2)=C[C@H](c2ccccc2)[C@H]1CCCO	none (no result: Pf Dd2 inh, T cruzi growth-1)
N#C[C@H]1[C@@H](c2ccc(C3=CCCC3)cc2)[C@H](CO)N1c1nc(-c2ccccc2)cs1	none (no result: T cruzi growth-1)
C/C=C/c1ccc([C@H]2[C@@H](CO)N(CC3CC3)[C@@H]2CNC(=O)NC(C)C)cc1	none (no result: T cruzi growth-1)
C[C@@H]1CN([C@H](C)CO)C(=O)Cc2cc(NC(=O)NC3CCCCC3)ccc2O[C@@H]1CN(C)S(=O)(=O)c1ccccc1	none
C[C@H](O)C#Cc1cnc2c(c1)C(=O)N([C@@H](C)CO)C[C@@H](C)[C@H](CN(C)C(=O)CC1CC1)O2	none (no result: Pf Dd2 inh)
C[C@@H]1CCCCO[C@H](CN(C)S(=O)(=O)c2ccc(Cl)cc2)[C@@H](C)CN([C@@H](C)CO)C(=O)c2cc(NC(=O)Nc3ccc4c(c3)OCO4)ccc2O1	Pf Dd2 inh -83, T cruzi growth-1 103 | T cruzi growth-2 108 | T cruzi growth-3 104 | 3T3 cytotox inactive | NIH3T3 tox 2 inactive
COc1ccc2c3c([nH]c2c1)[C@H](CO)N(C(=O)CN(C)C)CC31CN(CC2CCCC2)C1	none (no result: T cruzi growth-1)
O=C(Nc1ccc2c(c1)[C@H]1C[C@H](CC(=O)N3CCOCC3)O[C@@H](CO)[C@H]1O2)C1CCC1	none
CN1[C@H](C(=O)NCc2ccccn2)[C@@H](CO)[C@@H]2Cn3c(ccc(-c4cccc(F)c4)c3=O)[C@@H]21	T cruzi growth-1 111 (no result: Pf Dd2 inh) | T cruzi growth-2 inactive | T cruzi growth-3 inactive | 3T3 cytotox inactive | NIH3T3 tox 2 inactive
C[C@@H]1CN([C@H](C)CO)C(=O)c2cccc(NC(=O)CCCCCC(=O)Nc3ccccc3N)c2O[C@H]1CN(C)CC1CC1	none (no result: T cruzi growth-1)
CCN1[C@@H]2c3ccc(C4=CCCC4)c(=O)n3C[C@@H]2[C@@H](CO)[C@@H]1C(=O)NC1Cc2ccccc2C1	none
OC[C@H]1[C@@H](c2ccc(-c3cccc(F)c3)cc2)[C@@H]2CN(Cc3cncnc3)CCCCN12	none
O=S(=O)(Cc1ccccc1)N1CCCCN2[C@H](CO)[C@H](c3ccc(-c4cccnc4)cc3)[C@@H]2C1	none
COCC(=O)N1[C@H](C(=O)Nc2ccccc2)[C@@H](CO)[C@@H]2Cn3c(ccc(-c4ccc(F)cc4)c3=O)[C@@H]21	none
COc1cccc(S(=O)(=O)N[C@H]2C=C[C@@H](CC(=O)NC3CCC3)O[C@@H]2CO)c1	none
O=S(=O)(c1ccc(F)cc1)N1CCCCN2[C@H](CO)[C@@H](c3ccc(C#CC4CC4)cc3)[C@@H]2C1	none
C[C@@H]1CCCCO[C@H](CN(C)S(=O)(=O)c2ccc(F)cc2)[C@@H](C)CN([C@@H](C)CO)C(=O)c2cc(NS(=O)(=O)c3ccc(Cl)cc3)ccc2O1	T cruzi growth-1 97 | T cruzi growth-2 105 | T cruzi growth-3 111 | 3T3 cytotox inactive | NIH3T3 tox 2 inactive
C[C@H](CO)N1C[C@H](C)[C@@H](CN(C)C(=O)Nc2ccccc2)OCCCC[C@H](C)Oc2ccc(NC(=O)Nc3ccccc3)cc2C1=O	T cruzi growth-1 102 | T cruzi growth-2 107 | T cruzi growth-3 inactive | 3T3 cytotox inactive | NIH3T3 tox 2 inactive
Cc1cccc(S(=O)(=O)N(C)C[C@H]2OCc3ccccc3-c3c(n(C)c4ccccc34)C(=O)N([C@@H](C)CO)C[C@H]2C)c1	Pf Dd2 inh -84.5, T cruzi growth-1 98.7 (no result: C diff HTS) | T cruzi growth-2 99.6 | T cruzi growth-3 108.5 | 3T3 cytotox inactive | NIH3T3 tox 2 inactive
OC[C@@H]1[C@H](c2ccc(-c3ccccc3)cc2)[C@@H]2CN(CCC(F)(F)F)CCCCN12	T cruzi growth-1 104.2 | T cruzi growth-2 103.3 | T cruzi growth-3 inactive | 3T3 cytotox 57.7 | NIH3T3 tox 2 104.9
C[C@@H]1CN([C@H](C)CO)S(=O)(=O)c2ccc(-c3cncnc3)cc2O[C@@H]1CN(C)C(=O)C1CCCCC1	none (no result: T cruzi growth-1)
COc1cccc(CN(C)C[C@H]2OCc3ccccc3-c3ccccc3C(=O)N([C@@H](C)CO)C[C@H]2C)c1	T cruzi growth-1 inconclusive | T cruzi growth-2 inactive | T cruzi growth-3 inactive | 3T3 cytotox inactive | NIH3T3 tox 2 inactive
Cc1ccc(S(=O)(=O)N[C@@H]2CC[C@@H](CCNC(=O)Cc3ccccn3)O[C@H]2CO)cc1	T cruzi growth-1 inconclusive | T cruzi growth-2 inactive | T cruzi growth-3 inactive | 3T3 cytotox inactive | NIH3T3 tox 2 inactive
C[C@@H]1CN([C@H](C)CO)S(=O)(=O)c2ccc(-c3ccncc3)cc2O[C@H]1CN(C)Cc1ccccc1	T cruzi growth-1 inconclusive | T cruzi growth-2 98 | T cruzi growth-3 100 | 3T3 cytotox 60 | NIH3T3 tox 2 94
